# Data taken from PubChem BioAssay (NCI).
# This is part of a sample that, as a whole, favours compounds with a hit. Of some 79,000 tested, about 15% had one in any assay. Values without a mark were called inactive. The source made the active and inactive calls. Rule as the data show it: active = growth inhibition above about 70%; inactive = the rest.
# Tests used:
# [1] = NCI Yeast Anticancer Drug Screen. Data for the mlh1 strain (AID 171);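 also: 0% = growth of vehicle-treated control cultures of the same strain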; conditions: S. cerevisiae mlh1 strain growth inhibition, stronger effect = higher value
# In short: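 Steps: expose the defined-mutant yeast strain to compound; expose a parallel culture to vehicle; measure growth; express compound effect as inhibition relative to the vehicle culture.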
# [2] = NCI Yeast Anticancer Drug Screen. Data for the sgs1 strain (AID 173);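 also: 0% = growth of vehicle-only control cultures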; conditions: S. cerevisiae sgs1 mutant, stronger effect = higher value
# In short: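 Treat defined-mutant yeast with compound; measure growth; calculate inhibition relative to vehicle-treated cells.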
# [3] = NCI Yeast Anticancer Drug Screen. Data for the mlh1 rad18 strain (AID 175); conditions: S. cerevisiae mlh1 rad18 strain growth inhibition, stronger effect = higher value
# In short: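 Test agents were incubated with a yeast strain of defined genotype (DNA damage repair defect). Inhibition of growth was derived by comparison with vehicle-exposed cultures.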
# [4] = NCI Yeast Anticancer Drug Screen. Data for the rad18 strain (AID 177); conditions: S. cerevisiae rad18 mutant growth inhibition, stronger effect = higher value
# In short: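 A genetically defined yeast mutant impaired in DNA damage repair was treated with test compounds, then its growth was measured against cultures receiving vehicle alone.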
# [5] = NCI Yeast Anticancer Drug Screen. Data for the rad52 strain (AID 147);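 also: 0% = growth of vehicle-treated control cultures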; conditions: S. cerevisiae rad52 mutant growth inhibition, stronger effect = higher value
# In short: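 Screen used a yeast mutant impaired in DNA repair. After compound exposure, growth was measured. Values reflect inhibition compared with vehicle-treated cells.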
# [6] = NCI Yeast Anticancer Drug Screen. Data for the rad50EPP+ strain (AID 151);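 also: 0% = growth of vehicle-treated control cultures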; conditions: S. cerevisiae rad50 mutant strain, stronger effect = higher value
# In short: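 Exposing the rad50EPP+ strain to each compound, growth was compared with vehicle-only cultures to give inhibition.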
# [7] = NCI Yeast Anticancer Drug Screen. Data for the mgt1 strain (AID 153); conditions: S. cerevisiae mgt1 mutant growth inhibition, stronger effect = higher value
# In short: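 Genetically defined yeast (mgt1) treated with compound; inhibition of growth expressed against vehicle-treated controls.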
# [8] = NCI Yeast Anticancer Drug Screen. Data for the rad50 strain (AID 155);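 also: 0% = growth of vehicle-only cultures of the same strain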; conditions: S. cerevisiae rad50 strain growth inhibition, stronger effect = higher value
# In short: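 Inhibition values express reduced yeast growth in compound-treated cultures relative to vehicle-treated controls.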
# [9] = NCI Yeast Anticancer Drug Screen. Data for the mec2-1 strain (AID 157); conditions: S. cerevisiae mec2-1 strain, stronger effect = higher value
# In short: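 Readout is yeast growth inhibition, normalised to vehicle-treated controls, in the mec2-1 strain exposed to compound.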
# [10] = NCI Yeast Anticancer Drug Screen. Data for the rad14 strain (AID 159);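 also: 0% = growth of vehicle-treated control cultures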; conditions: S. cerevisiae rad14 strain growth inhibition, stronger effect = higher value
# In short: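 A mutant yeast strain defective in DNA damage repair is treated with compound; inhibition of its growth is scored against untreated, vehicle-exposed cultures.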
# [11] = NCI Yeast Anticancer Drug Screen. Data for the CLN2oe strain (AID 163);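 also: 0% = growth of vehicle-only control cultures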; conditions: S. cerevisiae CLN2oe strain, stronger effect = higher value
# In short: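 Values reflect how much compound exposure reduced yeast growth, referenced to vehicle-exposed cells. Assay organism is a strain with a defined genetic change affecting cell-cycle control.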
# [12] = NCI Yeast Anticancer Drug Screen. Data for the cln2 rad14 strain (AID 165);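 also: 0% = growth equal to vehicle treated cultures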; conditions: S. cerevisiae cln2 rad14 strain, stronger effect = higher value
# In short: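 Relative to vehicle controls, growth inhibition of compound-treated cln2 rad14 yeast was recorded.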
# [13] = NCI Yeast Anticancer Drug Screen. Data for the bub3 strain (AID 167); conditions: S. cerevisiae bub3 mutant strain, stronger effect = higher value
# In short: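 Steps: expose the mutant yeast strain to compound; grow alongside vehicle-treated cultures; measure growth; express inhibition against the vehicle cultures.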
# [14] = NCI Yeast Anticancer Drug Screen. Data for the wt2 strain (AID 169);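 also: 0% = growth of vehicle-treated yeast cultures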; conditions: S. cerevisiae wt2 strain growth inhibition, stronger effect = higher value
# In short: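 Values express reduction in yeast growth under compound treatment, referenced to vehicle-treated cells.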
# [15] = at 5.0 µM (retest, dose inferred, filed as 0.5)
# [16] = at 50.0 µM (retest, dose inferred, filed as 5.0)
smiles,measurement,setting,value
C=CCC1=C(C)C(OC(=O)/C=C/c2ccccc2)CC1=O (stereo not drawn),growth inhibition,[1]; at 1.2 µM,-3%
same,growth inhibition,[1]; at 3.7 µM,-2%
same,growth inhibition,[1]; at 11.0 µM,-2%
same,growth inhibition,[1]; at 33.0 µM,3%
same,growth inhibition,[1]; at 100.0 µM,42%
same,growth inhibition,[2]; at 1.2 µM,-9%
same,growth inhibition,[2]; at 3.7 µM,26%
same,growth inhibition,[2]; at 11.0 µM,6%
same,growth inhibition,[2]; at 33.0 µM,6%
same,growth inhibition,[2]; at 100.0 µM,53%
same,growth inhibition,[3]; [15],15%
same,growth inhibition,[3]; [16],59%
same,growth inhibition,[3]; at 50.0 µM,5.85%
same,growth inhibition,[4]; at 1.2 µM,-5%
same,growth inhibition,[4]; at 3.7 µM,0%
same,growth inhibition,[4]; at 11.0 µM,-1%
same,growth inhibition,[4]; at 33.0 µM,5%
same,growth inhibition,[4]; at 100.0 µM,31%
CCc1ccc(NS(=O)(=O)c2ccccc2)c([N+](=O)[O-])c1,growth inhibition,[5]; at 1.2 µM,2%
same,growth inhibition,[5]; at 3.7 µM,2%
same,growth inhibition,[5]; at 11.0 µM,11%
same,growth inhibition,[5]; at 33.0 µM,30%
same,growth inhibition,[5]; at 100.0 µM,76% (active)
same,growth inhibition,[6]; at 1.2 µM,10%
same,growth inhibition,[6]; at 3.7 µM,18%
same,growth inhibition,[6]; at 11.0 µM,36%
same,growth inhibition,[6]; at 33.0 µM,53%
same,growth inhibition,[6]; at 100.0 µM,75% (active)
same,growth inhibition,[7]; at 1.2 µM,0%
same,growth inhibition,[7]; at 3.7 µM,0%
same,growth inhibition,[7]; at 11.0 µM,3%
same,growth inhibition,[7]; at 33.0 µM,22%
same,growth inhibition,[7]; at 100.0 µM,74% (active)
same,growth inhibition,[8]; at 1.2 µM,3%
same,growth inhibition,[8]; at 3.7 µM,5%
same,growth inhibition,[8]; [15],2%
same,growth inhibition,[8]; at 11.0 µM,5%
same,growth inhibition,[8]; at 33.0 µM,22%
same,growth inhibition,[8]; [16],39%
same,growth inhibition,[8]; at 50.0 µM,37.2%
same,growth inhibition,[8]; at 100.0 µM,72% (active)
same,growth inhibition,[9]; at 1.2 µM,1%
same,growth inhibition,[9]; at 3.7 µM,8%
same,growth inhibition,[9]; [15],6%
same,growth inhibition,[9]; at 11.0 µM,14%
same,growth inhibition,[9]; at 33.0 µM,27%
same,growth inhibition,[9]; [16],39%
same,growth inhibition,[9]; at 50.0 µM,55%
same,growth inhibition,[9]; at 100.0 µM,81% (active)
same,growth inhibition,[10]; at 1.2 µM,2%
same,growth inhibition,[10]; at 3.7 µM,5%
same,growth inhibition,[10]; at 11.0 µM,6%
same,growth inhibition,[10]; at 33.0 µM,11%
same,growth inhibition,[10]; at 100.0 µM,82% (active)
same,growth inhibition,[11]; at 1.2 µM,-2%
same,growth inhibition,[11]; at 3.7 µM,-2%
same,growth inhibition,[11]; at 11.0 µM,3%
same,growth inhibition,[11]; at 33.0 µM,17%
same,growth inhibition,[11]; at 100.0 µM,73% (active)
same,growth inhibition,[12]; [15],0%
same,growth inhibition,[12]; [16],20%
same,growth inhibition,[12]; at 50.0 µM,47.5%
same,growth inhibition,[13]; at 1.2 µM,-3%
same,growth inhibition,[13]; at 3.7 µM,4%
same,growth inhibition,[13]; [15],-3%
same,growth inhibition,[13]; at 11.0 µM,7%
same,growth inhibition,[13]; at 33.0 µM,28%
same,growth inhibition,[13]; [16],36%
same,growth inhibition,[13]; at 50.0 µM,53.6%
same,growth inhibition,[13]; at 100.0 µM,67%
same,growth inhibition,[14]; at 1.2 µM,-1%
same,growth inhibition,[14]; at 3.7 µM,3%
same,growth inhibition,[14]; at 11.0 µM,3%
same,growth inhibition,[14]; at 33.0 µM,27%
same,growth inhibition,[14]; at 100.0 µM,78% (active)
same,growth inhibition,[1]; at 1.2 µM,0%
same,growth inhibition,[1]; at 3.7 µM,3%
same,growth inhibition,[1]; at 11.0 µM,7%
same,growth inhibition,[1]; at 33.0 µM,31%
same,growth inhibition,[1]; at 100.0 µM,71% (active)
same,growth inhibition,[2]; at 1.2 µM,2%
same,growth inhibition,[2]; at 3.7 µM,5%
same,growth inhibition,[2]; at 11.0 µM,15%
same,growth inhibition,[2]; at 33.0 µM,44%
same,growth inhibition,[2]; at 100.0 µM,90% (active)
same,growth inhibition,[3]; [15],1%
same,growth inhibition,[3]; [16],61%
same,growth inhibition,[3]; at 50.0 µM,78% (active)
same,growth inhibition,[4]; at 1.2 µM,2%
same,growth inhibition,[4]; at 3.7 µM,6%
same,growth inhibition,[4]; at 11.0 µM,15%
same,growth inhibition,[4]; at 33.0 µM,43%
same,growth inhibition,[4]; at 100.0 µM,87% (active)
